Only some compounds are listed: those with a hit (about 5% of all), similar ones and a draw of the others.
USP8 block – human USP8 deubiquitinase inhibition; P40818; AID 1645853; 4.2% of 47,000 active; inhibition, % at 20 µM; purified USP8, Ub-rhodamine cleavage fluorescence, 30 min
USP10 inh – blocks human USP10 ubiquitin-rhodamine cleavage; Q14694; purified USP10, Ub-rhodamine fluorescence, 60 min; inhibition, % at 20 µM; 1.1% of 47,000 active; AID 1645856
USP7 block – inhibitors of human USP7 deubiquitinase; Q93009; purified USP7, Ub-rhodamine cleavage fluorescence; inhibition, % at 20 µM; 0.3% of 47,000 active; AID 1645854
UCHL1 block – blocks human UCHL1 ubiquitin-rhodamine cleavage. inhibition, % at 20 µM. purified UCHL1, Ub-rhodamine cleavage fluorescence. P09936. 0.2% of 47,000 active
Numbers stand for hits; . = inactive. Cut-off read from the data, not from the text of the source: active = inhibition above about 30%; inactive = the rest.

SMILES | USP8 block | USP10 inh | USP7 block | UCHL1 block
CN(C)[C@H]1C(=O)C(C(N)=O)=C(O)C2(O)C(=O)C3=C(O)c4c(O)cccc4C(C)(O)C3C(O)C12 (some centres undefined) | . | . | . | 43
COc1c2c(c(O)c3c1C(=O)c1c(cc(O)c(C)c1O)C3=O)-c1c(cc3c(c1O)C(=O)OC3O)CC2 (centres undefined) | 72 | 75 | 55 | 69
Cc1ccc(C(CNC(=O)c2oc3ccccc3c2C)N2CCCC2)o1 (centres undefined) | . | . | . | .
Cc1cccc2cc3c(nc12)OC(C)CNC3 (centres undefined) | . | . | . | .
CC(=O)Nc1ccc(CN2CCC3(CC2)OC(=O)N(C)c2ccccc23)cc1 | . | . | . | .
Oc1ccc2ccccc2c1CN1CC=C(c2ccccc2)CC1 | 35 | . | . | .
COc1cccc2c1NC(=O)C21CCN(C(=O)Nc2cccc3ccccc23)CC1 | 97 | . | . | .
C/C=C1/CN2CC[C@]34C(=C(C(=O)OC)[C@H]1C[C@H]23)Nc1c(O)cccc14 | 86 | . | . | .
CCCNC(=O)C1=NOC2(CCNCC2)C1 | . | . | . | .
Cc1ccc(C2SCC(=O)Nc3c2c(=O)[nH]n3C2CCCCC2)cc1 (centres undefined) | 88 | . | . | .
COc1cc(O)cc2c1C(=O)O[C@@H](C)CCCC(=O)CCCCC2 | . | . | . | .
CCCC1N2CC3(C)CN1CC(C)(C2)C3=O (centres undefined) | . | . | . | .
c1cc(-c2nccc(CN3CCCC4(CCCCC4)C3)n2)ccn1 | 37 | . | . | .
COC1=C(C2=C(OC)C(=O)c3cc4c(c(O)c3C2=O)C(=O)OC(C)C4)C(=O)c2c(cc3c(c2O)C(=O)OC(C)C3)C1=O (centres undefined) | . | . | . | 40
CC1Oc2cc3c(-c4c(O)cc(O)c5c(O)c6c(cc45)OC(C)C(C)C6=O)c(O)cc(O)c3c(O)c2C(=O)C1C (centres undefined) | 59 | 68 | 85 | 88
O=C(Nc1cccnc1)[C@H]1C[C@@H]2CCN(Cc3ccoc3)C[C@H]2O1 | . | . | . | .
COc1ccc(C2SCC(=O)Nc3c2c(=O)[nH]n3C2CCCCCC2)cc1OC (centres undefined) | . | . | . | .
Cc1noc(C)c1CN1C[C@H](OCc2cccnc2)[C@H]2COC[C@H]21 | . | . | . | .
O=C1CSC(c2ccc3c(c2)OCO3)c2c(n(C3CCCCCC3)[nH]c2=O)N1 (centres undefined) | 83 | . | . | .
O=C1C=CC(O)C2C1CC13SSC4(CC5C(=O)C=CC(O)C5N4C1=O)C(=O)N23 (centres undefined) | . | . | . | .
CCOc1ccc(C2SCC(=O)Nc3c2c(=O)[nH]n3C2CCCCC2)cc1 (centres undefined) | 88 | . | . | .
COC(/C=C/CC/C=C/C(=O)O)C(O)C(C)/C=C(\C)C(O)C(C)C(=O)CCCC1CC(=O)NC(=O)C1 (centres undefined) | . | . | . | .
Cc1ccc(CN2CCC3(CC2)OC(=O)Nc2ccccc23)cc1 | . | . | . | .
C=C/C(=C/C(=O)C[C@H](C)C[C@@H](C)CC[C@H](O)[C@H](C)C(=O)CC(O)[C@H](C)[C@@H](C)OC(=O)C[C@@H](O)C1=C(C)C(=O)OC1=O)CC (some centres undefined) | 77 | 81 | 77 | 92

Screens from PubChem BioAssay.
